# The full ranking holds about 59,000 sequences; the median of the read-out is about -0.00055, and the lowest 2% start at about -2. The entries come from a sample that favours the lowest values as a whole.
# Test: Identification of proteins required for the processing of the EWS-FLI1 nascent transcript;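 also: robust z of luciferase light less the median z of siRNAs with the same seed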
# Conditions: TC32 Ewing sarcoma NR0B1-luc vs CMV-luc (EWS-FLI1 target promoter against control promoter), 48 h; screened at 20 nM (by protocol)
# Summary of the method: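 Three siRNAs per gene, each in a separate well at 20 nM, were transfected into TC32 cells bearing either reporter construct. Luminescence was measured two days on, and per-gene comparison relied on seed-corrected Z values.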
row,Sequence,seed-corrected z-score
1,AGAGUUUCCUGAGUCUUCU against TPD52L2,-2.41
2,UAAAUGACAUGCAGGAUUG against C17orf102,-0.0252
3,UUACAGGUAGCGGCAAGCA against SP8,0.823
4,UCAGUUUUAGGAUAUAUAC against USP46-AS1,0.575
5,UAGAUGUGCAUGUAGGUGA against ADO,0.279
6,AAACUGCUUCCGGACAUUG against ACAD8,-1.71
7,UUAGUUGCACCCAAAUCCA against CCDC17,-2.22
8,UAAAUAGCAAAUUGCAUAC against DNAJB3,1.32
9,UGAAUGUCAAUGUCGUAUG against PCDHB1,-0.133
10,UUCGGCUUCACUGUUAUCC against TNR,-2.16
11,UAGGGUUUGCCUUCGUGCU against CRIP1,-3.24
12,UGGGUGUCCAUUCUCGAGC against PPP1R18,1.72
13,UGUCUAAUAAACAAGUUAC against DNA2,-0.418
14,ACAGUUGCCCUUGUCCUGG against LOC440292,-3.34
15,ACAGUUCUCGCAGUACUGG against GPANK1,-0.197
16,UCUGCUCCAAUAAUCCGGC against ANKS6,0.347
17,UUAGCUGCUGGGAACACUG against IL18BP,-2.28
18,UUUCAGCUGCGCUCGGUUC against GOLGA6L2,-3.72
19,AAUUUCUCCAGAAUCUAUG against TENM4,-2.16
20,GUUGUAUUCGUCGUCGUCC against NKX6-2,0.127
21,UUCUGGUCGAGAGCAUCUG against MAGEB16,-2.42
22,UUAGGAACUCGAACGACGU against GTF2F1,0.889

row,Sequence,seed-corrected z-score
1,UAUCAACUCAGUCCUCAGC against HPS6,0.543
2,UAAUUUCAAGCCGAUCUUC against EIF3H,-1.14
3,AUAGCCUCCAGUCCAAUUG against TM2D3,-2.03
4,UUCUUUCCAAACGCAAGAU against RPRML,-2.78
5,UAAUUGUCAGCUGAUUGUC against CDC6,-0.689
6,UCAGAGAUCAAAGAGAAGU against TUBB4A,0.356
7,ACAGUGGAAACCUCACUUC against FOXP3,0.0552
8,UGUAGGAACACUCAUCACC against KCNA4,-2.42
9,ACAAUUUUAGCUGUAACCC against OC90,0.989
10,UCAGCUAACUCUGUCUCUG against SNX19P3,-0.302
11,UAUAGUAAAGCCCAGACGG against CNTNAP3,-2.74
12,ACUGUUAUCAGGAAAGUCC against PLCB2,-0.539
13,UUUCACUCAACCAUCAUUG against HOPX,-0.598
14,AAUUCCAAAACCAAUGUGC against MS4A12,0.147
15,AUCAUUCACAGGGAGGUCC against OAZ2,1.3
16,UGCUCUGUAAUCACGGGCU against WARSP1,-1.94
17,UUGUUCCUCAGGUCAAGUG against GAB2,1.13
18,AAGCGGAAAAUCUUGAUGC against SLC26A2,0.168
19,UCCAGUUUUCGGAUCUUCC against MRPL40,-2.5
20,AUAGUGUAAAGAACAUCCG against HNRNPL,2.46
21,UCAUUGAGAAUUCUCCGGG against NENF,2.29
22,UCUCUUCAGAGCGUGCACC against ANKRD54,-0.161

row,Sequence,seed-corrected z-score
1,AAUUCUUCAAAACUAACUU against S100G,0.467
2,UGAUCCAUGGGUUCGAUCC against ROCK2,-0.007
3,UGUUCUCCUGCAGUUAUCC against WFDC3,-0.0122
4,AUCAGAAUCAGGAUAGGCC against RND2,0.812
5,GAUUUCUUCAGGUGCUCCU against PDLIM7,-0.372
6,UUCCGUGUGAAACAGAUGG against ARMC4,0.434
7,AUCUCUUUUAUCAGGGUUG against VEGFB,-2.11
8,UUAGUGAUAUUCUUGACAG against PSMD5,0.816
9,AACUGUCUUGUUGCUCUUG against NFKBID,-0.0314
10,UAAUUCACUAACUUCAAGC against SLC37A3,0.139
11,UAUUGAAGCAACUAGGAUG against KIAA0754,-0.869
12,UUGUAGUACAUUAACCUUG against ANKRD26,0.963
13,UAAAUGACAGAAGCCGUUG against SUCLG1,-0.0373
14,UUGUAUCCAAAGAUGAUUC against PLXDC2,-0.0677
15,UUGGGUGCAAGAAUGUCCA against CHTF18,-2.47
16,UAAAGAGUAAAGGUCUUCC against ZNF540,0.799
17,AUUCGUAUGGUUCAUGUCC against PRPF8,-2.88
18,AAAGGACUGAUGUCUAACC against DHX15,0.0405
19,ACAGGGUUAAAAUUGUCCG against M6PR,-0.318
20,UCUCCUCCUCGAAAAGUGC against SLC12A7,0.16
21,UUAGGUGCACCAGUAAGAG against PEX2,-1.19
22,UCCCAUUGAAAGCAUAUCC against TSHR,-1.47

row,Sequence,seed-corrected z-score
1,UCCAAGUUCACGAAGAUUU against MMD,0.344
2,AAACUGUGAAGCGUAAGUG against FAM188B,-4.34
3,UUUGCAGUCGCAAUAGUCA against PRKCSH,-0.0915
4,UUUGCUCUCAUUCUCCGCA against SF3B5,-3.03
5,UCUUGCUCCAAACCUGCUC against KLHL34,-0.143
6,UUAGCAGCUUGUUAAUUUC against ISY1,-0.616
7,UUAGUCUCAGCAUCGGCUC against KIAA1210,-0.103
8,AUAAUAUGAUUCCUAAUCC against FAM188A,0.685
9,ACUGGUAUUUGACAAGUCC against SGOL2,-0.0318
10,AGUCAUAUCAUUUAUAGUG against FOXQ1,-0.473
11,UUAACUGCUAGUGUAUUGG against TCP1,-1.18
12,AUAUGCUUCACCUCUUUAC against SNTB2,-2.92
13,AAUGUUGUCAUAGCCGAUG against PSTPIP2,-0.92
14,UGUCGAUCUAGGUACUGAC against SART3,-0.192
15,AAGUCUUCAAGAUCUAUUC against FGL2,0.334
16,ACAAUGGAAAGCACCUUCC against RINL,0.198
17,UAUUGAAUGAUGUGGAGUC against PTCD2,0.667
18,UCUGGUUCUUGUUCAAGUG against PCDH17,-1.28
19,AUCUUGGUCACUGGAGGCG against SFRP5,-3.64

# Reference: PubChem BioAssay AID1159506 (National Center for Advancing Translational Sciences (NCATS), 2015)
